Assay results taken from PubChem BioAssay AID2685 (National Center for Advancing Translational Sciences (NCATS), 2010).
The whole screen tested about 320,000 compounds, of which about 2,100 (0.66%) were called active. About 53% were inconclusive and are not listed. The sample holds actives, similar compounds and a random draw of the others, so the mix is not that of the screen. Calls come from the whole dose curve; as a rule, active = well fitted inhibition curve with a large enough effect in the signal ratio, with a control signal flat (not every such curve was filed as active); inconclusive = small, poorly fitted or top-dose-only effect, or effect the other way, or a change in a side signal; inactive = flat fitted curve, though single readings scatter; the % refers to the signal ratio.

assay: qHTS Assay for Lipid Storage Modulators in Drosophila S3 Cells; details: BODIPY lipid droplet fluorescence, 18-24 h, cells fed with added oleic acid; cell number change: measured here: cell count max response; series mostly up to 46.1 µM; lipid storage change, negative = inhibition: at the top concentration;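 for cell number change: cells counted by Cell Tracker Red CMTPX staining in the red channel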; for lipid storage change, negative = inhibition: % is set by controls: 0 for no effect and ±100 for the full control effect
Outline: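 Drosophila S3 cells loaded with oleic acid (400 uM, as added) and compounds at several concentrations; lipid droplets imaged by 488-nm laser-scanning cytometry, 500–530 nm intensity and object ratio to cell channel. Percent activity normalized to 20 uM Triacsin C.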
Potency is the fitted concentration of half-maximal effect.

| Structure (SMILES) | lipid storage change, negative = inhibition | cell number change | outcome | Potency |
| --- | --- | --- | --- | --- |
| O=c1cc2c(n[nH]1)CCCC2 | – | -2.03% | – | 0.58 µM (active) |
| O=C(Nc1ccc(S(=O)(=O)Nc2ncccn2)cc1)C1=COCCO1 | 18% (inactive) | 6.63% | – | – |
| COc1ccc2[nH]cc(CCNC(=O)CCC3CCCCC3)c2c1 | – | -11.7% | – | 16.4 µM (active) |
| CCc1nnc(NC(=O)Cc2ccc(OC)c(OC)c2)s1 | -9.59% (inactive) | 9.15% | – | – |
| CCCCN(C(=O)c1ccc(NC2CC2)c([N+](=O)[O-])c1)c1c(N)n(CCCC)c(=O)[nH]c1=O | – | – | inactive | – |
| CCOc1ccc(-c2cc(C(=O)OC)nc3c2c(=O)n(C)c(=O)n3C)cc1 | -8% (inactive) | 0.241% | – | – |
| CCOCCCNc1nc2c(C)cccn2c(=O)c1/C=C1\SC(=S)N(C(C)CC)C1=O (configuration not stated) | – | 29.9% | – | 0.461 µM (active) |
| COc1ccc([C@H]2CC(=O)C=C(c3ccc4c(c3)OCO4)C2)cc1 | -9.07% (inactive) | 2.65% | – | – |
| CCOCCCNC(=O)CN1C(=O)c2cccc3cccc1c23 | – | -5.29% | inactive | – |
| CC(=O)NNc1[nH]c2c(c(=O)c1[N+](=O)[O-])c(=O)n(C)c(=O)n2C | -5.91% (inactive) | -5.05% | – | – |
| Cc1nnc(NC(=O)CSc2ccc(-c3ccco3)nn2)s1 | – | 17.1% | inactive | – |
| CCn1ncc(-c2csc(N)n2)c1C | 9.04% (inactive) | 9.82% | – | – |
| O=C(Nc1ccc(N2CCOCC2)cc1)c1ccc([N+](=O)[O-])o1 | – | -16.7% | inactive | – |
| Oc1ccc(/C=N/Nc2ccnc3cc(Cl)ccc23)c(O)c1 | – | -19.7% | – | 29.1 µM (active) |
| CCCc1nnc(NC(=O)CSc2nc3ccccc3[nH]2)s1 | 3.54% (inactive) | -1.76% | – | – |
| O=c1cc(N2CCCCCC2)[nH]c(=O)n1-c1ccc(Cl)cc1 | -7.58% (inactive) | -2.94% | – | – |
| CCc1ncc(CN2CCCC(C(=O)Nc3cccc(-c4ccc(F)cc4)c3)C2)cn1 (configuration not stated) | – | -24.6% | – | 20.6 µM (active) |
| CC(NC(=O)C1CCC1)c1ccccc1 (configuration not stated) | – | – | inactive | – |
| O=c1[nH]c(=O)c2nnc(N/N=C\c3ccc(O)cc3)nc2[nH]1 | 1.17% (inactive) | -0.285% | – | – |
| CC(=O)Nc1ccc(/C=C(\C#N)C(=O)NC2CCCCC2)cc1 | – | 6.15% | – | 20.6 µM (active) |
| COc1cccc(/C=C2/C(=O)NN(c3ccc(F)cc3)C2=O)c1 | 69% (inactive) | 8.15% | – | – |
| CSc1nc(-c2ccc(Cl)cc2Cl)[nH]c(=O)c1C#N | – | -67% | – | 32.6 µM (active) |

| Structure (SMILES) | lipid storage change, negative = inhibition | cell number change | outcome | Potency |
| --- | --- | --- | --- | --- |
| COC(=O)c1cc(C(=O)Nc2cccc(C)n2)cc([N+](=O)[O-])c1 | – | – | inactive | – |
| O=C1OCCC1Sc1nnc(-c2ccc(Br)cc2)o1 (configuration not stated) | 5.68% (inactive) | 7.55% | – | – |
| O=c1oc(-c2cccs2)nc2sc3c(c12)CCC3 | -1.18% (inactive) | 1.06% | – | – |
| COc1cc(/C=C/C(=O)OCC(=O)N(C)C2CCS(=O)(=O)C2)ccc1OC(F)F (configuration not stated) | -10.5% (inactive) | 9.45% | – | – |
| O=C(Nc1ccccn1)c1ccc([N+](=O)[O-])o1 | – | -6.3% | – | 20.6 µM (active) |
| Nn1cc(-c2ccccc2)nc1SCC(=O)NCCN1C(=O)CSC1=O | 3.23% (inactive) | -20.3% | – | – |
| CCOc1ccc(Cn2nnc(C(=O)NCCc3ccccc3)c2N)cc1 | -7.29% (inactive) | -4.24% | – | – |
| O=C(CSc1ncnc2scc(-c3ccc(F)cc3)c12)c1ccc2c(c1)OCCO2 | 8.68% (inactive) | 7.81% | – | – |
| Cc1ccccc1-n1ncc2c1CC(C)(C)CC2NC(=O)CCN1CCCCC1=O (configuration not stated) | -16.5% (inactive) | -9.29% | – | – |
| COc1cc(-n2nc(C)c3c2OC(N)=C(C#N)C3c2ccccc2)c(Cl)c(Br)c1O (configuration not stated) | – | -5.47% | inactive | – |
| CCN(CC)S(=O)(=O)c1ccc(OCC(=O)NC(=O)c2ccccc2OC)c([N+](=O)[O-])c1 | – | 2.39% | inactive | – |
| N#CN=C1CCCCCN1CC(N)=O | – | -10.9% | – | 0.731 µM (active) |
| COc1ccc(CCCC(=O)NC2CCCCC2)cc1 | 18.2% (inactive) | 0.276% | – | – |
| CS(=O)(=O)N(CC(=O)N1CCN(c2ccccc2F)CC1)C1CCCCC1 | -6.61% (inactive) | -9.38% | – | – |
| CCn1c(=O)c2cc(C(=O)NCC(OC)OC)sc2c2ccccc21 | -0.615% (inactive) | 25.4% | – | – |
| COCc1ccc(C(=O)N(C)C2CCCN(Cc3ccccc3F)C2)o1 (configuration not stated) | -23% (inactive) | -1.36% | – | – |
| O=C(NC1CCCc2ccccc21)c1ccccc1 (configuration not stated) | 21.6% (inactive) | 96.9% | – | – |
| OC(COc1ccc(OCC(O)CN2CCCCCC2)cc1)CN1CCCCCC1 (configuration not stated) | 13.9% (inactive) | -8.16% | – | – |
| CCOC(=O)C(C(=O)OCC)N(C#N)c1nc(N(C)C)nc(N(C)C)n1 | 1.46% (inactive) | 12.4% | – | – |
| COc1ccc(NC(=O)c2ccc(C)cc2)c[n+]1[O-] | 1.42% (inactive) | 9.2% | – | – |
| Cc1cc(C)n2c(SCC#N)nnc2n1 | – | – | inactive | – |
